Inconclusive results are not listed. The source made the active and inactive calls. Calls come from the whole dose curve; as a rule, active = well fitted inhibition curve with a large enough effect; inconclusive = small, poorly fitted or top-dose-only effect; inactive = flat fitted curve, though single readings scatter.
% is set by controls: 0 for no effect and ±100 for the full control effect.

This assay is described as follows: P-glycoprotein substrates identified in KB-8-5-11 adenocarcinoma cell line, qHTS therapeutic library screen (AID 1346987). Note: nearly all actives have a fitted effect of over 65% in size. The note with it: KB-8-5-11 (P-gp overexpressing) viability, CellTiter-Glo, 72 h; series mostly up to 44.5 µM; activity change, negative = cytotoxicity: at the top concentration. In outline: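 KB-8-5-11: colchicine-selected sub-line of KB-3-1 over-expressing P-gp; assay medium lacked colchicine. 72 h drug exposure at 37 degree C, CellTiter-Glo.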
`Cc1cccc2c1NC(=O)C2(c1ccc(O)cc1)c1ccc(O)cc1`: the “activity change, negative = cytotoxicity” value was -21.4% (inactive).

Consider `Nc1nc2c(c(N3CCNCC3)n1)CCC1=C2[C@@H]2CCCC[C@@H]2O1`, for which the “activity change, negative = cytotoxicity” value was -27.4% (inactive).

As to `CC(C)CCC1(O)C(=O)C(C)(C)C(O[C@@H]2O[C@H](CO)[C@@H](O)[C@H](O)[C@H]2O)C(C)(C)C1O` (stereo partly drawn), the “activity change, negative = cytotoxicity” value is -4.18% [at 17.3 µM] (inactive).

The record behind these values is PubChem BioAssay (NCATS).
